# According to the supplement of paper PMC6555819:
# Tests used:
# Assay in all cases: PBM binding z-score (relative to random genomic background probes); higher = stronger binding; sequences stand for … in GC…GCGATTGACAGCGTAGAATGAAGG
# [1] = tested on: RARg homodimer (NR concentration 270 nM)
# Procedure, shortened: (§1)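 Ligand-free nuclear receptor dimers were bound for 1 h to custom Agilent 4×180K protein-binding microarrays. Detection used antibodies against each partner (one per run). Binding z-scores rest on regression-normalized fluorescence, with random background probes as the reference.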
# [2] = tested on: RXRa DBDmut IVT, anti-RXR (DBD mutation: RXRa K156A/R161A, NR concentration 90 nM)
# Procedure, shortened: as §1
# [3] = tested on: RXRa homodimer (NR concentration 180 nM)
# Procedure, shortened: as §1
# [4] = tested on: THRa:RXRa (NR concentration 90 nM, RXRa partner concentration 90 nM)
# Procedure, shortened: as §1
# [5] = tested on: THRa homodimer (NR concentration 90 nM)
# Procedure, shortened: as §1
# [6] = tested on: VDR homodimer (NR concentration 270 nM)
# Procedure, shortened: as §1
# [7] = tested on: RARg:RXRa (NR concentration 270 nM, RXRa partner concentration 90 nM)
# Procedure, shortened: as §1
sequence,measurement,setting,value
TAGCCGAGGTCATTCAGGGGCCAGTATAGAAAGC,PBM binding z-score,[1],6
same,PBM binding z-score,[2],4.38
same,PBM binding z-score,[3],6.55
same,PBM binding z-score,[4],4.56
same,PBM binding z-score,[5],2.38
same,PBM binding z-score,[6],5.34
CCGACGGGGGCAAAGGTTACCATACTCAGTACGA,PBM binding z-score,[7],6.4
same,PBM binding z-score,[1],4.09
same,PBM binding z-score,[2],3.13
same,PBM binding z-score,[4],3.88
same,PBM binding z-score,[5],1.02
same,PBM binding z-score,[6],2.92
ACTTAGGGGTCAACGAGGTTATAGCACGCGTATA,PBM binding z-score,[1],7.64
same,PBM binding z-score,[2],4.82
same,PBM binding z-score,[5],1.8
same,PBM binding z-score,[6],6.45
CAAACAAGGTCAAAGGTCAAAGTCGAGCCAACCA,PBM binding z-score,[1],8.75
same,PBM binding z-score,[2],4.5
same,PBM binding z-score,[5],2.79
same,PBM binding z-score,[6],5.62
CCTTAAGGGTCACGAGGTTATAGCACGACGAGCG,PBM binding z-score,[1],7.23
same,PBM binding z-score,[2],3.17
same,PBM binding z-score,[4],4.24
same,PBM binding z-score,[5],1.24
same,PBM binding z-score,[6],2.91
AGTCAAAGGTCATCTAGGTAACGTAAGATATGCT,PBM binding z-score,[1],7.77
same,PBM binding z-score,[2],3.31
same,PBM binding z-score,[4],4.7
same,PBM binding z-score,[5],1.42
same,PBM binding z-score,[6],2.52
ATCGAAAGGTCAAGGTGAGTATAGAGAAAGGGAA,PBM binding z-score,[1],8.56
same,PBM binding z-score,[2],2.66
same,PBM binding z-score,[4],4.3
same,PBM binding z-score,[5],1.8
same,PBM binding z-score,[6],1.84
CCTTAGGGGTCACGAGGTTATAGCACGACGAGCG,PBM binding z-score,[1],8.18
same,PBM binding z-score,[2],4.14
same,PBM binding z-score,[4],4.53
same,PBM binding z-score,[5],1.8
same,PBM binding z-score,[6],4.55
CAAACTAGGTCAAAAGGTCAAAGTCCGCTTCCCG,PBM binding z-score,[1],8.65
same,PBM binding z-score,[2],2.66
same,PBM binding z-score,[4],4.48
same,PBM binding z-score,[5],1.87
same,PBM binding z-score,[6],3.77
CAAACGAGGTCAAAGGTCAAAGTCGAGCCAACCA,PBM binding z-score,[1],8.66
same,PBM binding z-score,[2],4.97
same,PBM binding z-score,[5],3.26
same,PBM binding z-score,[6],6.2
TGTCAAAGGTCAAAGGTAACGTAAGTATCCACAC,PBM binding z-score,[1],8.8
same,PBM binding z-score,[2],3.15
same,PBM binding z-score,[4],4.47
same,PBM binding z-score,[5],0.695
same,PBM binding z-score,[6],2.81
CGTCAAAGGTCAAAGGTCAGTGAAGAGATGACGG,PBM binding z-score,[1],9.73
same,PBM binding z-score,[2],4.01
same,PBM binding z-score,[4],4.94
same,PBM binding z-score,[5],1.08
same,PBM binding z-score,[6],3.49
CGTCAAAGGTCAACTAAGGTAACGTAAAGCACGC,PBM binding z-score,[1],9.23
same,PBM binding z-score,[2],3.52
same,PBM binding z-score,[4],5.48
same,PBM binding z-score,[5],2.46
same,PBM binding z-score,[6],2.23
TATACAGGGTCAAAGGTCAGAGTACGAATGTCGA,PBM binding z-score,[1],7.28
same,PBM binding z-score,[2],3.34
same,PBM binding z-score,[5],1.79
same,PBM binding z-score,[6],4.33
TGTCAAAGTTCAAAGGTCACGTAAGTATCCACAC,PBM binding z-score,[1],9.03
same,PBM binding z-score,[2],4.57
same,PBM binding z-score,[5],1.88
same,PBM binding z-score,[6],5.69
TTACCAAGGTCAAAGGTCGTTGATGCACGCCTTG,PBM binding z-score,[1],6.63
same,PBM binding z-score,[2],3.96
same,PBM binding z-score,[4],4.73
same,PBM binding z-score,[5],2.76
same,PBM binding z-score,[6],4.36
TCTAGTAGGTCAAAGGTCACACACTCGAAATGCG,PBM binding z-score,[1],7.76
same,PBM binding z-score,[2],2.77
same,PBM binding z-score,[4],4.73
same,PBM binding z-score,[5],2.3
same,PBM binding z-score,[6],3.32
CTCGAAAGGTCATGCTCAGGTGAGTATACCAAAC,PBM binding z-score,[1],8.47
same,PBM binding z-score,[2],3.44
same,PBM binding z-score,[4],4.72
same,PBM binding z-score,[5],1.61
same,PBM binding z-score,[6],2.44
CCTGCTAGGTCAAAGGTCAGCTAAAGCAGCTCGC,PBM binding z-score,[1],7.57
same,PBM binding z-score,[2],2.83
same,PBM binding z-score,[4],4.6
same,PBM binding z-score,[5],1.41
same,PBM binding z-score,[6],1.75
CGTCAAAGGTCAAGGTCAGTGAAAGAGACTCGAA,PBM binding z-score,[1],9.35
same,PBM binding z-score,[2],3.45
same,PBM binding z-score,[4],4.33
same,PBM binding z-score,[5],2.28
same,PBM binding z-score,[6],3.23
CAAACAAGGTCACAGAGGTCAAAGTCCGTGCGTA,PBM binding z-score,[1],9.05
same,PBM binding z-score,[2],4.67
same,PBM binding z-score,[4],5.03
same,PBM binding z-score,[5],4.36
same,PBM binding z-score,[6],9.97
TCTAGTGGGTCAAAGGTCACACACTCGAAATGCG,PBM binding z-score,[1],7.49
same,PBM binding z-score,[2],2.07
same,PBM binding z-score,[4],4.61
same,PBM binding z-score,[5],1.7
same,PBM binding z-score,[6],2.84
TCTAGTCGGTCAAAGGTCACACACTCGAAATGCG,PBM binding z-score,[1],7.3
same,PBM binding z-score,[2],1.78
same,PBM binding z-score,[4],4.13
same,PBM binding z-score,[5],2.24
same,PBM binding z-score,[6],2.75
CGTCCAAGGTCAAAGGTCAATGAAGAGATGACGG,PBM binding z-score,[1],8.5
same,PBM binding z-score,[2],3.93
same,PBM binding z-score,[5],2.5
same,PBM binding z-score,[6],3.6
CAAACGAGGTCACCGGAAGGTCAAAGTCCGCATG,PBM binding z-score,[1],8.7
same,PBM binding z-score,[2],4.24
same,PBM binding z-score,[5],4.61
same,PBM binding z-score,[6],6
CAAAATAGGTCACCGGAAGGTCAAAGTCCGCATG,PBM binding z-score,[1],8.46
same,PBM binding z-score,[2],2.03
same,PBM binding z-score,[4],4.65
same,PBM binding z-score,[5],1.82
same,PBM binding z-score,[6],3.41
GCTTAGGGGTCAAAGGTTATAGCATGAATAGAAT,PBM binding z-score,[1],7.06
same,PBM binding z-score,[2],4.82
same,PBM binding z-score,[4],4.68
same,PBM binding z-score,[5],0.683
same,PBM binding z-score,[6],4.44
ATCGAAAGGTCATGAGGTGAGTATACAGAAAGGC,PBM binding z-score,[1],8.01
same,PBM binding z-score,[2],3.11
same,PBM binding z-score,[4],4.37
same,PBM binding z-score,[5],1.95
same,PBM binding z-score,[6],2.68
CAAACAAGGTCACCGGAAGGTCAAAGTCCGCATG,PBM binding z-score,[1],8.72
same,PBM binding z-score,[2],4.24
same,PBM binding z-score,[5],4.44
same,PBM binding z-score,[6],5.94
ATCGAAAGGTCAACGAGGTGAGTATACACCGTTT,PBM binding z-score,[1],8.92
same,PBM binding z-score,[2],3.23
same,PBM binding z-score,[4],4.42
same,PBM binding z-score,[5],1.96
same,PBM binding z-score,[6],3.29
GCTTACGGGTCAAAGGTCATAGCATGAATAGAAT,PBM binding z-score,[1],7.46
same,PBM binding z-score,[2],3.56
same,PBM binding z-score,[5],1.04
same,PBM binding z-score,[6],3.19
CCTTACGGGTCACGAGGTCATAGCACGACGAGCG,PBM binding z-score,[1],6.74
same,PBM binding z-score,[2],3.05
same,PBM binding z-score,[4],4.58
same,PBM binding z-score,[5],3.43
same,PBM binding z-score,[6],4.83
CGTCCAAGGTCAAAGGTCATTGAAGAGATGACGG,PBM binding z-score,[1],8.52
same,PBM binding z-score,[2],4.24
same,PBM binding z-score,[5],3.04
same,PBM binding z-score,[6],5.06
CAAACGAGGTCACAGAGGTCAAAGTCCGTGCGTA,PBM binding z-score,[1],9.3
same,PBM binding z-score,[2],4.98
same,PBM binding z-score,[5],5.02
same,PBM binding z-score,[6],10.5
TGTCAAAGTTCAAAGGTTACGTAAGTATCCACAC,PBM binding z-score,[1],6.76
same,PBM binding z-score,[2],4.3
same,PBM binding z-score,[4],4.44
same,PBM binding z-score,[5],0.193
same,PBM binding z-score,[6],4.2
CGTCAAAGGTCAGAGAGGTCAGTGAATGCCGAGT,PBM binding z-score,[1],9.03
same,PBM binding z-score,[2],3.48
same,PBM binding z-score,[4],4.37
same,PBM binding z-score,[5],1.6
same,PBM binding z-score,[6],5.19
CAAACGAGGTCAAGAGGTCAAAGTCCGCTTCCCG,PBM binding z-score,[1],8.65
same,PBM binding z-score,[2],4.19
same,PBM binding z-score,[5],4.11
same,PBM binding z-score,[6],6.32
CGTCAAAGGTCATAGGAGGTCAGTGAAGACAGAT,PBM binding z-score,[1],8.6
same,PBM binding z-score,[2],3.88
same,PBM binding z-score,[5],1.85
same,PBM binding z-score,[6],3.84
CAAACGAGGTCAAGGTCAAAGTCGGTTTGTGCCA,PBM binding z-score,[1],8.18
same,PBM binding z-score,[2],4.52
same,PBM binding z-score,[5],4.79
same,PBM binding z-score,[6],6.15
TCTCGGAGGTCACGAAAGGTCAGAGCTCGACATC,PBM binding z-score,[1],9.26
same,PBM binding z-score,[2],3.38
same,PBM binding z-score,[5],2.36
same,PBM binding z-score,[6],3.58
CCTTAGGGGTCACTCCAGGTTATAGCATCGGAGT,PBM binding z-score,[1],7.07
same,PBM binding z-score,[2],4.21
same,PBM binding z-score,[5],0.963
same,PBM binding z-score,[6],4.35
ACTCGGAGGTCAAAGGTCAGAGCTACGCCAGTGA,PBM binding z-score,[1],8.15
same,PBM binding z-score,[2],3.82
same,PBM binding z-score,[5],1.5
same,PBM binding z-score,[6],3.99
